In PubChem BioAssay (NCATS):
Records with an inconclusive call do not appear. A number with no mark means an inactive call. Activity calls are given as the source filed them. Calls follow the shape of the dose curve; as a rule, active = well fitted cell-killing curve with a large enough effect; inconclusive = small, poorly fitted or top-dose-only effect, or effect the other way; inactive = no such curve, though single readings can be large or run the other way.

test: Quantitative High-Throughput drug screen in 47 multiple myeloma cell lines against the NCATS MIPE library collection: Karpas620_DSMZ cell viability assay (AID 1918959); conditions: Karpas620 myeloma viability, CellTiter-Glo ATP luminescence, 48 h; series mostly up to 45.8 µM; viability (% of DMSO): at the top concentration; also: nearly all actives have a fitted effect of over 30% in size
Text: PI: Beverly A. Mock Ph.D.
Laboratory of Cancer Biology and Genetics,
Center for Cancer Research, National Cancer Institute,
National Institute of Health, Bethesda, Maryland
Drug resistance and disease progression are common in multiple myeloma (MM) patients, underscoring the need for new therapeutic combinations. […] We hypothesized that effective combinations would reduce MYC expression and enhance p16 activity. […] These preclinical data identify potentially useful drug combinations for evaluation in drug-resistant MM and reveal potential mechanisms of combined drug sensitivity.
Described herein is the primary MIPE qHTS used to cherrypick compounds. Validated compounds were then further tested for potential synergistic activiy.
[1] Peat TJ, Gaikwad SM, Dubois W, Gyabaah-Kessie N, Zhang S, Gorjifard S, Phyo Z, Andres M, Hughitt VK, Simpson RM, Miller MA, Girvin AT, Taylor A, Williams D, D'Antonio N, Zhang Y, Rajagopalan A, Flietner E, Wilson K, Zhang X, Shinn P, Klumpp-Thomas C, McKnight C, Itkin Z, Chen L, Kazandijian D, Zhang J, Michalowski AM, Simmons JK, Keats J, Thomas CJ, Mock BA. Drug combinations identified by high-throughput screening promote cell cycle transition and upregulate Smad pathways in myeloma. Cancer Lett. 2023 Aug 1;568:216284. doi: 10.1016/j.canlet.2023.216284. Epub 2023 Jun 24. PMID: 37356470; PMCID: PMC10408729.
SEQUENCE No. (e.g., 1, 2, 3, etc.); […] (e.g., Cells, Incubation, Reagent, etc.); VALUE and DESCRIPTION.
1; Cells; 5 uL; white, solid bottom 1536-well Greiner assay plate.
2; Compounds; 23 nL; Kalypsis pin tool (Wako USA) equipped with a 1536-well pin head to transfer to the assay plates.
3; Incubation; 48 hours; 37C incubation.
4; Reagent;5uL; CellTiter Glo (Promega).
5; Detector; 425V; Luminescence; Viewlux PerkinElmer.
NOTES (numbers refer to Sequence numbers above)
1. The cell-based screening methods employed in this study were like those previously published. Briefly, the corresponding myeloma cell lines were screened in 1,536-well plates with 500 cells, 5-uL per well for inhibition of cell viability (assessed by measuring ATP levels with CellTiterGlo).
2. NCATS MIPE 4.0 library of approved and investigational drugs were added using the Kalypsis pin tool. Wells treated with DMSO only for 100% viability and media only wells for 0% viability were used as controls.
3. The assay plates were covered and incubated for 48 hours in a 37C, 5% CO2 incubator with controlled humidity.
4. After 48 hours, CellTilter-GloTM luminescent substrate mix (Promega) reagent was added to the assay plate and plates we incubated for 5 min at room temperature.
5. Signal was measured as median relative luminescence units on a ViewLux (PerkinElmer) multiplate reader.
[1] Heske CM, Davis MI, Baumgart JT, Wilson K, Gormally MV, Chen L, Zhang X, Ceribelli M, Duveau DY, Guha R, Ferrer M, Arnaldez FI, Ji J, Tran HL, Zhang Y, Mendoza A, Helman LJ, Thomas CJ. Matrix Screen Identifies Synergistic Combination of PARP Inhibitors and Nicotinamide Phosphoribosyltransferase (NAMPT) Inhibitors in Ewing Sarcoma. Clin Cancer Res. 2017 Dec 1;23(23):7301-7311. doi: 10.1158/1078-0432.CCR-17-1121. Epub 2017 Sep 12. PMID: 28899971; PMCID: PMC6636827.
Potency is read from the fitted curve at half-maximal effect.

SMILES | viability (% of DMSO) | Potency
CC(C)(CO)[C@@H](O)C(=O)NCCC(=O)O | 85.2% | –
Cc1ccccc1C(=O)c1ccc(Nc2ccc(Br)cc2N)cc1Cl | – | 4.69 µM (active)
COC1CCC(C(=O)c2ccc3nc4c(cc3c2)CCCO4)CC1 (stereo not given) | – | 16.6 µM (active)
CCCCn1c(=O)n(Cc2ccccc2F)c(=O)c2[nH]c(Cc3ccc(NC(C)=O)cc3)nc21 | 95.6% | –
Oc1ccc(C=Cc2cc(O)cc(O)c2)cc1 | 96.2% | –
COc1cc(C=CC(=O)O)ccc1O | 104% | –
CCN1CCN(c2ccc(Nc3cc(N(C)C(=O)Nc4c(Cl)c(OC)cc(OC)c4Cl)ncn3)cc2)CC1 | 121% | –
CNC1[C@H](O)C(O[C@@H]2C(O)C(O[C@H]3O[C@H]([C@@H](C)NC)CC[C@H]3N)[C@@H](N)C[C@H]2N)OC[C@]1(C)O (stereo not given in full) | 87.6% | –
CCC(=O)N1CCN(c2ccc(-n3c(=O)ccc4cnc5ccc(-c6cnc7ccccc7c6)cc5c43)cc2C(F)(F)F)CC1 | – | 0.0187 µM (active)
CON(C)C(=O)N1N=C(c2cc(F)ccc2F)S[C@]1(CCCN)c1ccccc1 | 47.4% | –
CC1=C(C(=O)Nc2cc3cn[nH]c3cc2F)C(c2ccc(C(F)(F)F)cc2)CC(=O)N1 (stereo not given) | 105% | –
CCC[C@H](N[C@@H](C)C(=O)N1[C@@H]2CCCC[C@H]2C[C@H]1C(=O)O)C(=O)OCC | 97.4% | –
CN(C(Cc1ccc(OS(=O)(=O)c2cccc3cnccc23)cc1)C(=O)N1CCN(c2ccccc2)CC1)S(=O)(=O)c1cccc2cnccc12 (stereo not given) | – | 5.9 µM (active)
CCC(C)SSc1ncc[nH]1 (stereo not given) | – | 4.69 µM (active)
Cc1cnc(Nc2cccc(CN3CCOCC3)c2)nc1Nc1cccc(S(=O)(=O)NC(C)(C)C)c1 | – | 4.69 µM (active)
COc1c(C)c2c(c(O)c1CC=C(C)CCC(=O)O)C(=O)OC2 | 91.9% | –
CC1CCN(c2cc(N3CCN(C)CC3)ccc2NC(=O)c2cc(C#N)c[nH]2)CC1 | 125% | –
CN1CCC(COc2cnc(-c3cccc(Cn4nc(-c5cccc(C#N)c5)ccc4=O)c3)nc2)CC1 | 102% | –
CCC=CC[C@H]1C(=O)CC[C@@H]1CC(=O)OC | 120% | –
CN(C)CCOc1cc(-c2cn[nH]c2)ccc1NC(=O)C1COc2ccccc2O1 (stereo not given) | 94.8% | –

SMILES | viability (% of DMSO) | Potency
Cc1nc(NC(=O)N2CCC[C@@H]2C(N)=O)sc1-c1csc(C(C)(C)C)n1 | – | 14.8 µM (active)
C[C@H](c1ccc(F)cc1CCCC(=O)O)N(c1cc(F)ccc1F)S(=O)(=O)c1ccc(Cl)cc1 | 118% | –
COc1c(C)c2c(c(O)c1CC=C(C)CCC(=O)OCCN1CCOCC1)C(=O)OC2 | 103% | –
CC(C)(C)c1nc(-c2cccc(NS(=O)(=O)c3c(F)cccc3F)c2F)c(-c2ccnc(N)n2)s1 | – | 20.9 µM (active)
CCCCc1ccc(NS(=O)(=O)c2ccc(C)c(C(=O)N3CCN(c4cccc(C)c4C)CC3)c2)cc1 | 103% | –
Cn1c(=O)c(-c2c(Cl)cccc2Cl)cc2cnc(Nc3cccc(C(=O)O)c3)nc21 | – | 1.48 µM (active)
CCC(=C(c1ccc(O)cc1)c1ccc(OCCNC)cc1)c1ccccc1 | – | 26.4 µM (active)
COc1c(C)cnc(Cn2cnc3c(Cl)nc(N)nc32)c1C | – | 0.209 µM (active)
C[C@@H](O[C@H]1OCCN(Cc2n[nH]c(=O)[nH]2)[C@@H]1c1ccc(F)cc1)c1cc(C(F)(F)F)cc(C(F)(F)F)c1 | – | 7.43 µM (active)
Cc1cc(OCCCS(C)(=O)=O)cc(C)c1-c1cccc(COc2ccc3c(c2)OC[C@H]3CC(=O)O)c1 | – | 5.9 µM (active)
CNc1nc(Nc2ccc(C(=O)N3CCOCC3)cc2OC)ncc1Cl | 87.6% | –
Cc1cnc(CNC(=O)c2c(=O)c3ccc(N4CCCN(C)CC4)nc3n3c2sc2ccccc23)cn1 | 112% [at 23.2 µM] | –
CC(=O)Nc1cccc(-n2c(=O)n(C3CC3)c(=O)c3c(Nc4ccc(I)cc4F)n(C)c(=O)c(C)c32)c1 | – | 0.0296 µM (active)
Cc1cccc2c1CC[C@H](CN1CCC(c3c(Cl)cccc3Cl)CC1)C[C@@H]2O | – | 11.8 µM (active)
OC[C@H]1O[C@@H](O[C@H]2[C@@H](O)[C@@](O)(CO)O[C@@H]2CO)[C@H](O)[C@@H](O)[C@@H]1O | 91.9% | –
CCN1CCC(n2cc(CNc3cc(Cl)c4ncc(C#N)c(Nc5ccc(F)c(Cl)c5)c4c3)nn2)CC1 | – | 5.9 µM (active)
NC(N)=Nc1nc(CSCCC(N)=NS(N)(=O)=O)cs1 | 116% | –
O=C(O)c1ccc(O)c2ncc(N3CCOCC3)cc12 | – | 18.7 µM (active)
Cc1ccc(S(=O)(=O)OCC(=O)Nc2ccc(C(=O)O)c(O)c2)cc1 | 83.2% | –
CCOC(=O)[C@H](CCc1ccccc1)N[C@@H](C)C(=O)N1CCCC1C(=O)O (stereo not given in full) | 107% | –
